# Compounds with a hit are over-represented: about 3.6% of the library has one in this group of screens.
# CendR NRP1 mod: modulators of CendR peptide binding to NRP-1, primary screen, biochemical, fluorescence polarization, uHTS | FAM-RPARPAR peptide binding to NRP-1 | inhibition, % at 25 µM | actives 0.85% (n = 360,000) | AID 602438, 2012;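 active = inhibition or corrected inhibition above about 18%, plus a signal ratio from 0.5 to 1.5, limit read from the data, passing the limit was not always enough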
# Target sequence (O14786 whole entry, looked up): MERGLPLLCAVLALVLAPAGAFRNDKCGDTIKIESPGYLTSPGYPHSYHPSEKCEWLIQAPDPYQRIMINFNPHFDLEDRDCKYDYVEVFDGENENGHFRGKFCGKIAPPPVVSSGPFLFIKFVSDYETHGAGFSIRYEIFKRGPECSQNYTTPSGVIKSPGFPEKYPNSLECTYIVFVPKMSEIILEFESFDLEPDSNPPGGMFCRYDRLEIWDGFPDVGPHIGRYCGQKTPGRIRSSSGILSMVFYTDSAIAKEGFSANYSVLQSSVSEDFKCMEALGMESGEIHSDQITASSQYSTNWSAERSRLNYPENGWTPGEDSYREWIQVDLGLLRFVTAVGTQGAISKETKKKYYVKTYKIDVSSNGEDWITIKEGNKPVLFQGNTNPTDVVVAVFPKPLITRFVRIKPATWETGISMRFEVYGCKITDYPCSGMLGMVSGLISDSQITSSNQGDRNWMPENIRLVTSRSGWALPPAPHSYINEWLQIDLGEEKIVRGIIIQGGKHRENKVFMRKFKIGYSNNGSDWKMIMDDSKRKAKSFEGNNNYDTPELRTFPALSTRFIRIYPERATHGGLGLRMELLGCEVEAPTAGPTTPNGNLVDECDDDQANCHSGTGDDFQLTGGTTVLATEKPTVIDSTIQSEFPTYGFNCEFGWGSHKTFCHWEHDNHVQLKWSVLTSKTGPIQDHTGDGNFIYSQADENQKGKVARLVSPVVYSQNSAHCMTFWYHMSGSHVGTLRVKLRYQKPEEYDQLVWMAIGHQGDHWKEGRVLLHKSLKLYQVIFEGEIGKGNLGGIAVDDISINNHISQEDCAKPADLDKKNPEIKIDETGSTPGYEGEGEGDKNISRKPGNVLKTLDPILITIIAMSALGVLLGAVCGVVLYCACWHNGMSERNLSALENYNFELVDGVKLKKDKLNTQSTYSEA
# NadD block: inhibitors of S. aureus NadD, primary screen, biochemical, colorimetric, uHTS | Nicotinate-nucleotide adenylyltransferase NadD (Staphylococcus aureus N315) | purified NadD enzyme, colorimetric absorbance read-out | inhibition, % at 20 µM | actives 0.78% (n = 360,000); in the data active = inhibition above about 26%
# FAS-TE inh: FAS thioesterase domain inhibitors, primary screen, biochemical, fluorescence intensity, uHTS; actives 0.67% (n = 360,000); recombinant FAS-TE, OMFH fluorogenic substrate, fluorescence endpoint; inhibition, % at 15 µM;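 active = compounds whose normalised, plate-corrected inhibition of enzyme fluorescence in the single-dose primary screen is 50% or more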;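 note: 0% = DMSO with enzyme and 100% = substrate without enzyme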
# Myeloid diff 2: induction of myeloid progenitor differentiation, primary screen, cell-based, flow cytometry, MLPCN library; ER-HoxA9 myeloid progenitors, lysozyme-GFP differentiation; calls only at 10 µM; actives 1% (n = 360,000);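 active = normalized GFP-positive differentiation at or above the plate's own cutoff, the solvent-only control mean plus 3 SD; inconclusive = no clear call, values can overlap the other calls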;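 note: cells exposed to compound for four days before flow analysis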
# CRFBP-R2 block: antagonists of CRF-BP/CRF-R2 complex, primary screen, cell-based, HEK293, calcium dye fluorescence, uHTS | CRF-induced calcium fluorescence | inhibition, % at 11.8 µM | actives 0.59% (n = 350,000) | AID 588475, 2011;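 active = inhibition of the ligand-induced calcium signal above about 50% at the single tested concentration, limit read from the data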
# * = called active by the depositor; i = inactive; ? = inconclusive; nt = no result given; + = active, no number.
SMILES,CendR NRP1 mod,NadD block,FAS-TE inh,Myeloid diff 2,CRFBP-R2 block
C#Cc1ccc([C@H]2C=C(C(=O)O)O[C@@H](OCCCCO)C2)cc1,-34,-2,-10,i,6
CN(C)c1nc(N)c([N+](=O)[O-])c(N2CCCCCC2)n1,5,-1,0,i,-5
CN(C)c1ccc(NC2=C(Cl)C(=O)c3ccccc3C2=O)cc1,14,-3,41,?,75*
Cc1cc(N)n(-c2ccccc2)n1,-2,-5,-9,i,-22
COc1ccc(/C=N/NC(=O)CNC(=O)/C=C/c2ccccc2OC)cc1,-3,-4,-1,+,6
CN1CCC2(CC1)Nc1nc(SCc3ccc(Cl)cc3)nn1C1=C2CN(C)CC1,-1,-8,-10,i,86*
O=C1C=C(N2CCOCC2)c2cccc3cccc1c23,28*,-1,-10,i,4
COc1ccc(-c2c(N)cnc(C(=O)O)c2C)c(OCc2ccccc2)c1OC,-5,15,-2,i,-32
CCC(=O)N1CCc2cc(S(=O)(=O)CCC(=O)N(C)c3ccc(OC)cc3OC)ccc21,3,-1,-4,i,0
Cc1ccc2c(CC(=O)NC3CCS(=O)(=O)C3)coc2c1C (stereo not drawn),5,1,-6,i,-1
CC1CC(C)CN(S(=O)(=O)N2CCCC(C(=O)NCCCN3CCCCC3C)C2)C1 (stereo not drawn),11,-10,-4,i,14
COc1ccc(CN(C)C(=O)c2cc(S(=O)(=O)NCc3ccccc3)ccc2C)c(OC)c1,6,-2,8,i,-1
CCCCn1nnnc1NCc1cccc(OC)c1OC,23*,9,-6,i,0
Cc1cc(C)c(S(=O)(=O)c2cccc(Cl)c2)c(Cl)n1,33*,-5,2,i,-17
CC(C)C#Cc1cnc2c(c1)C(=O)N([C@H](C)CO)C[C@@H](C)[C@H](CN(C)C(=O)Nc1ccccc1F)O2,-6,0,-12,i,-1
CC(C)(C)NC(=S)N/N=C\c1ccc(-c2ccc([N+](=O)[O-])cc2)o1,-86,9,37,+,-44
COc1ccc(Cl)cc1C(=O)NNC(=O)CSc1nncn1C,1,-1,-4,i,-1
Cc1n[nH]c(=O)nc1NCc1ccccc1,-11,-5,-7,i,-7
CC(=O)NC(Cc1cccc(C)c1)C(=O)NC1CCN(c2ncccc2[N+](=O)[O-])CC1 (stereo not drawn),-3,3,-4,i,57*
O=C(CCCn1cnc([N+](=O)[O-])n1)Nc1cccc(Cl)c1Cl,31*,2,10,i,-19
Cc1cccnc1N1C(=O)c2ccc(C(=O)O)cc2C1=O,10,0,-8,i,4
CCOC(=O)C1CCC(CN(Cc2ccccc2C)S(=O)(=O)c2ccc([N+](=O)[O-])cc2)CC1 (stereo not drawn),-6,-5,19,+,-3
COc1ccc(NC(=S)NCC(c2ccco2)N2CCCC2)cc1 (stereo not drawn),11,0,-3,i,-6
CCC1(c2ccc(F)cc2)NC(=O)N(CC(=O)Nc2cccc(S(=O)(=O)N3CCCCC3)c2)C1=O (stereo not drawn),31*,-1,7,i,-82
N#Cc1c(-c2ccccc2)[nH]c(=O)[nH]c1=O,27*,0,-2,i,3
SMILES,CendR NRP1 mod,NadD block,FAS-TE inh,Myeloid diff 2,CRFBP-R2 block
COc1ccc(/C=N/NC(=O)c2ccccc2Cl)cc1CSc1nc2ccccc2s1,31*,12,13,nt,1
Cc1ccc(Cn2nnc3c(=O)[nH]c(C4CCN(S(=O)(=O)c5ccccc5)CC4)nc32)cc1,-1,28,17,i,22
CCOc1cc(C2C3=C(CCCC3=O)OC3=C2C(=O)CCC3)cc([N+](=O)[O-])c1O,26*,-1,-4,i,-6
CC(=O)Nc1ccc(NC2=C(Cl)C(=O)c3ccccc3C2=O)cc1,nt,nt,nt,nt,+
CCN1CCN(C(=O)c2ccc3c(c2)N(Cc2ccc(C)cc2)CCS3)CC1,4,1,0,?,-13
O=C(/C=C/c1cccs1)Nc1ccc(N2CCOCC2)c(S(=O)(=O)Nc2ccccc2Cl)c1,-10,23,27,i,-4
O=C(NCCCN1CCOCC1)c1c(-c2ccccc2)oc2c1C(OCCCCCO)CCC2 (stereo not drawn),1,1,-9,i,nt
Cc1ccc(N(Cc2ccc([N+](=O)[O-])cc2)C(=O)c2ccco2)cc1,9,0,11,i,62*
N#CC(c1ccc([N+](=O)[O-])cc1)C(CC(=O)c1ccccc1)c1ccccc1 (stereo not drawn),28*,-5,30,i,11
O=C(Cc1cccs1)Nc1nc2c(ccc3ccccc32)s1,7,-5,27,i,53*
Cc1cc(NC(=O)c2cc(-c3ccccc3C)nc3ccccc23)no1,2,4,3,i,-80
O=[N+]([O-])c1cccc(Nc2c([N+](=O)[O-])ccc3nonc23)c1,0,-3,8,+,10
COc1cccc(OCc2cc(C3Nc4ccccc4C(=O)N3Cc3ccco3)ccc2OC)c1 (stereo not drawn),-3,31*,24,i,8
N=c1oc2c3c4c(cc2cc1C(=O)Nc1ccccc1)CCCN4CCC3,126,31*,-153,+,-317
CCOC(=O)C1CCN(C(=O)CNC(=O)c2nn(-c3ccc(OC)cc3)c(=O)c3ccccc23)CC1,-3,-4,-3,i,-9
O=c1c2ccccc2n(Cc2ccc(F)cc2)c(=O)n1C1CCCC1,4,-9,8,i,81*
Cc1ccc(S(=O)(=O)Nc2ccc(O)c(Sc3ncn[nH]3)c2)cc1,14,-5,-20,i,-6
C=C(C)CSc1nc2c(cc1C#N)CCC2,2,2,27,i,64*
Cn1c(CNC(=O)c2ccccc2F)nnc1SCC(=O)c1ccccc1,27*,-2,-3,i,-8
Cc1ccc(NCc2nnc(SCC(=O)Nc3cc(C)on3)n2C)cc1,-11,-2,-5,i,21
O=C(Nc1cccc(O)c1)c1ccc(NC(=O)c2cccs2)cc1,11,-1,2,i,68*
Nn1c(SCc2c(F)cccc2F)nnc1-c1ccccn1,7,-7,-6,i,4
CCCN(C)C1CN(Cc2cn(Cc3ccc(OC)cc3)nn2)S(=O)(=O)C1 (stereo not drawn),0,-3,-13,i,nt
Cc1ccccc1-c1nnc(SCC(=O)Nc2ccc3c(c2)OCCO3)n1N,-14,-3,-8,+,21
CC1(C)O[C@@H]2[C@H](O1)[C@@H](CO)O[C@H]2n1cnc2c(=O)[nH]cnc21,26*,-7,-10,i,6
CCCC(=O)Nc1sc2c(c1C#N)CC(C)(C)NC2(C)C,-1,-3,-7,i,9

# Source: PubChem BioAssay (several laboratories)
